Activity calls are given as the source filed them.
Experiments:
[1] = small molecules captured by biotinylated probe aFSTL3 – biochemical, small-molecule microarray, fluorescence 635/667, stem cell growth factor project, primary screen (AID 1064); conditions: higher = more signal;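 also: measures binding of the biotinylated anti-FSTL3 antibody to printed compounds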
[2] = binders from COS7 lysate, DM2A8 probe, primary screen, torsin A project, cell lysate, small-molecule microarray, fluorescence 635/667 (AID 1065); conditions: higher = more signal, COS7 lysate expressing mutant human TOR1A
[3] = small molecules captured by biotinylated probe aFGF2 – biochemical, small-molecule microarray, fluorescence 635/667, stem cell growth factor project, primary screen (AID 1067); conditions: higher = more signal;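 also: measures binding of biotinylated aFGF2 protein to printed compounds on slides; z-score merges feature fluorescence and signal-to-noise across triplicate slides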
[4] = small molecules captured by biotinylated probe aFGF10 – biochemical, small-molecule microarray, fluorescence 635/667, stem cell growth factor project, primary screen (AID 1071); conditions: higher = more signal;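 also: score merges 667 nm spot intensity and signal to noise from triplicate slides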
[5] = target: Neurogenic locus notch homolog protein 2 (Homo sapiens) (UniProt Q04721); test: small molecules binding Notch2 protein – biochemical, small-molecule microarray, 635 nm fluorescence, stem cell growth factors, primary screen (AID 1073); conditions: higher = more signal
[6] = target: Pro-neuregulin-1, membrane-bound isoform (Homo sapiens) (UniProt Q02297); test: small molecules binding neuregulin-1 protein – biochemical, small-molecule microarray, fluorescence 635/667, psychiatric disease protein project, primary screen (AID 1075); conditions: NRG1 binding, 635 nm fluorescence, higher = more signal;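 also: score combines 667 nm spot fluorescence with signal to noise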
[7] = system: Neuregulin-1 EGF-like domain; test: small molecules binding NRG1 EGF domain – biochemical, small-molecule microarray, 635 nm fluorescence, primary screen (AID 1081); conditions: higher = more signal;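 also: binding of the protein to compounds printed on small-molecule microarray slides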
[8] = FRG1 expression reporter modulators in myotubes – cell-based, C2C12 myotubes, firefly/Renilla luciferase, luminescence, FRG1 inhibition for FSHD, primary screen (AID 1084); conditions: FRG1 promoter luciferase, higher = more signal, called active from +8 up or from −8 down
[9] = small molecules captured by biotinylated probe aFST – biochemical, small-molecule microarray, fluorescence 635/667, stem cell growth factor project, primary screen (AID 1086); conditions: higher = more signal;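 also: score merges 667 nm fluorescence with signal-to-noise of each printed compound spot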
[10] = binders of probe aHhip on microarray, primary screen, stem cell growth factor project, biochemical, small-molecule microarray, fluorescence 635/667 (AID 1087); conditions: higher = more signal;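 also: score merges spot fluorescence at 667nm with spot signal to noise ratio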
[11] = system: PRMT1 (protein arginine N-methyltransferase 1); test: small molecules binding arginine methyltransferase PRMT1 – biochemical, small-molecule microarray, 635 nm fluorescence, primary screen (AID 1088); conditions: higher = more signal;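 also: binding of Prmt1 protein to compounds spotted on small-molecule microarray slides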
[12] = growth effects on S. cerevisiae YJM789 – YJM789 clinical isolate, OD600, 24 h, basal, primary screen (AID 1089); conditions: higher = more signal, called active from +8 up or from −8 down;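 also: growth of clinical yeast isolate S. cerevisiae YJM 789 seeded 1000 cells per well; test concentration not given here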
[13] = S. pombe growth modifiers, basal conditions – strain 972, OD600, 24 h, no modulator, primary screen (AID 1090);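 also: basal condition with compound alone and no growth modifier present; test concentration not given here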; conditions: S. pombe 972 growth, higher = more signal, called active from +8 up or from −8 down
[14] = budding yeast growth modifiers under rapamycin – strain BY4716, OD600, 96 h, primary screen (AID 1091); also: test concentration not given here; conditions: S. cerevisiae BY4716 + rapamycin, higher = more signal, called active from +8 up or from −8 down
[15] = target: Torsin-1A-interacting protein 2 (Homo sapiens) (UniProt Q8NFQ8); test: small molecules binding lysate-expressed LULL1 – cell lysate, human LULL1 lysate, 635/667 nm fluorescence, primary screen (AID 1092); conditions: small-molecule microarray, hLULL1 lysate binding, 635 nm fluorescence; higher = more signal;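 also: probe is lysate of COS7 cells overexpressing human LULL1; score merges per-feature 667 nm fluorescence with signal-to-noise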
[16] = optical density change of DRC41 E. coli – strain DRC41, OD650, 24 h, E. coli filamentation project, primary screen (AID 1093);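 also: MC1000 strain lacking acrAB efflux and sulA so SOS filamentation is blocked; test concentration not given here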; conditions: E. coli DRC41 growth, higher = more signal, called active from +8 up or from −8 down
[17] = probe aLefty2 binding to arrayed compounds – biochemical, biotinylated probe, 635/667 nm fluorescence, primary screen (AID 1094); conditions: small-molecule microarray, higher = more signal;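 also: score merges spot fluorescence near 667 nm with spot signal-to-noise ratio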
[18] = system: Noggin (protein binding on small-molecule microarray); test: small molecules binding Noggin protein – biochemical, 635/667 nm fluorescence, primary screen (AID 1095); conditions: 635 nm fluorescence, higher = more signal;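 also: score merges 667 nm feature fluorescence with signal to noise over triplicate slides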
[19] = target: Neurogenic locus notch homolog protein 3 (Homo sapiens) (UniProt Q9UM47); test: small molecules binding NOTCH3 protein – biochemical, 635/667 nm fluorescence, primary screen (AID 1096); conditions: small-molecule microarray, 635 nm fluorescence, higher = more signal
[20] = probe aEGFR binding to arrayed compounds – biochemical, biotinylated probe, 635/667 nm fluorescence, primary screen (AID 1097); conditions: small-molecule microarray, higher = more signal;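 also: probe is a biotinylated anti-EGFR antibody binding compounds printed on slides; score combines fluorescence near 667 nm and signal to noise of each spot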

Chain of Neurogenic locus notch homolog protein 2 (Homo sapiens) (Q04721 whole entry, looked up, canonical isoform): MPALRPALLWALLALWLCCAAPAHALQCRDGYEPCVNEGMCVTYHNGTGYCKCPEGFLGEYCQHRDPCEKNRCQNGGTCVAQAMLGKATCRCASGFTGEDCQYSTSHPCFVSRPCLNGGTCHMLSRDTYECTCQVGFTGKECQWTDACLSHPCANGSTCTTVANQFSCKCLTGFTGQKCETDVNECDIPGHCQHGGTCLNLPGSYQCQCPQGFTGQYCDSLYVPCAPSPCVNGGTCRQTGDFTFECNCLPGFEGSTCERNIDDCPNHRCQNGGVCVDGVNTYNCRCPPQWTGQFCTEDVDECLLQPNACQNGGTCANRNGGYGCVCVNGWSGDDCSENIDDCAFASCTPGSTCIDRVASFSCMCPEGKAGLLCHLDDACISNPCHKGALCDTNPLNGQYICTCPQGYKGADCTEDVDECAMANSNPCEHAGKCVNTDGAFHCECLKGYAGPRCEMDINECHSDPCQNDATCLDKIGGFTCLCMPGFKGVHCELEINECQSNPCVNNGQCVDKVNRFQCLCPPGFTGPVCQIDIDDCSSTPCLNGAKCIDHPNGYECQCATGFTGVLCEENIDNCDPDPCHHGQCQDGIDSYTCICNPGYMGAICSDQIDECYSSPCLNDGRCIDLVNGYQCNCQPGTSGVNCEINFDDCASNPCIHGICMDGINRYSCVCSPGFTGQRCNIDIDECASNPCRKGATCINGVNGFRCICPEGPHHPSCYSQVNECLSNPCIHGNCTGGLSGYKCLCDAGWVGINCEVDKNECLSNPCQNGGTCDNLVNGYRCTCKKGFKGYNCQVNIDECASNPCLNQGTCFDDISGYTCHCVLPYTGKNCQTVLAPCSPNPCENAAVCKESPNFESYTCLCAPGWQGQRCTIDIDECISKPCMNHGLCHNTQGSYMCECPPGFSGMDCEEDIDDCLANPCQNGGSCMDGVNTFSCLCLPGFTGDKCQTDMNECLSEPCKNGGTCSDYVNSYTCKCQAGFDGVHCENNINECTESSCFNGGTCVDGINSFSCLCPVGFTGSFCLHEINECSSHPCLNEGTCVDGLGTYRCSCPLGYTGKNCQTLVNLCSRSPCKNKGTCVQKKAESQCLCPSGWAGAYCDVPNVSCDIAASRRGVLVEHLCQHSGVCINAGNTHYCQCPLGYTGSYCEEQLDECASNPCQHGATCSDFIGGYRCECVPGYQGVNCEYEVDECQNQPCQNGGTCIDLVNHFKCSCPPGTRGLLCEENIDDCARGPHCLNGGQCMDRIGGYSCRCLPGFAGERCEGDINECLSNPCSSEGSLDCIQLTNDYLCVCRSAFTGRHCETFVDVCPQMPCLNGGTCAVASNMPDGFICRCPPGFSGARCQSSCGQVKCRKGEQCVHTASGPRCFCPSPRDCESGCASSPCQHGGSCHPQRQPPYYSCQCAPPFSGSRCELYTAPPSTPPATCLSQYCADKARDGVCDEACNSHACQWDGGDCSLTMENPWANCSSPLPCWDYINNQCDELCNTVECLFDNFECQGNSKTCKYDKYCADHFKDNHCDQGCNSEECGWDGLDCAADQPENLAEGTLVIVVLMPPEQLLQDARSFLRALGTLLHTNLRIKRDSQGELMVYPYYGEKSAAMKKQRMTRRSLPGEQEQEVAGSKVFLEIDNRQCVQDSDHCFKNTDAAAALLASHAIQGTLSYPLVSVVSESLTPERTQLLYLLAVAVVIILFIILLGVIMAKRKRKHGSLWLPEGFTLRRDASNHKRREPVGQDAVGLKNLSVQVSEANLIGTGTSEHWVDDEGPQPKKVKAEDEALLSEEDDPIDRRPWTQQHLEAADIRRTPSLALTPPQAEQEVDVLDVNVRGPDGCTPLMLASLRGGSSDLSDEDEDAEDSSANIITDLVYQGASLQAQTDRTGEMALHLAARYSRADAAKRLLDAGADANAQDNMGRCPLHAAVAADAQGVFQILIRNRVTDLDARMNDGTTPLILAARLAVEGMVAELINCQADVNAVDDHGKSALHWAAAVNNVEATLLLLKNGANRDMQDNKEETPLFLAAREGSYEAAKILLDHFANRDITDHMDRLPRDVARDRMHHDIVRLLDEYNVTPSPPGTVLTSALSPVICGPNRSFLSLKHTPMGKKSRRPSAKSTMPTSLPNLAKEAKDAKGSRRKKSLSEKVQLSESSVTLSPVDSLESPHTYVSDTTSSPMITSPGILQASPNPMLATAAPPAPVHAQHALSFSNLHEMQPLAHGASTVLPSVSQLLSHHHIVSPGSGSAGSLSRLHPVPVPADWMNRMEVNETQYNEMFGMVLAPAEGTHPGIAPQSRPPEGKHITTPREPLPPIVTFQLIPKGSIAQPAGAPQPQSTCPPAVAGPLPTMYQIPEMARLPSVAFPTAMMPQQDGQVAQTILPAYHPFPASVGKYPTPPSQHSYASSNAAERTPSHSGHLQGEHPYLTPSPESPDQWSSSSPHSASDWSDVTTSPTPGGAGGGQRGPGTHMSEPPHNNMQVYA
Chain of Torsin-1A-interacting protein 2 (Homo sapiens) (Q8NFQ8 whole entry, looked up): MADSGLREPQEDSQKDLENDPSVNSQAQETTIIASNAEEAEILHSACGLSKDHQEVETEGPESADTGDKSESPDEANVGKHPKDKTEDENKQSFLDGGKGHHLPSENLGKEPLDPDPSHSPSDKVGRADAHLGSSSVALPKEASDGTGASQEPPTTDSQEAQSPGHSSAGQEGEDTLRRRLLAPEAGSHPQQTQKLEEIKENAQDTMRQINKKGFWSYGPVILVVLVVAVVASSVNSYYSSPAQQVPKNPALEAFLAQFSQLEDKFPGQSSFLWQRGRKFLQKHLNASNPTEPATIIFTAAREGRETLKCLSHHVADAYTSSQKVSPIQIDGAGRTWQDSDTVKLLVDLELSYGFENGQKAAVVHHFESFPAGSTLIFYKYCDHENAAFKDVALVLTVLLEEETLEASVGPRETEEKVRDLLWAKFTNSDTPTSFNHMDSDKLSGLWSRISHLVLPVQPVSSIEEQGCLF
Chain of Pro-neuregulin-1, membrane-bound isoform (Homo sapiens) (Q02297 whole entry, looked up, the tested form may be a part, canonical isoform): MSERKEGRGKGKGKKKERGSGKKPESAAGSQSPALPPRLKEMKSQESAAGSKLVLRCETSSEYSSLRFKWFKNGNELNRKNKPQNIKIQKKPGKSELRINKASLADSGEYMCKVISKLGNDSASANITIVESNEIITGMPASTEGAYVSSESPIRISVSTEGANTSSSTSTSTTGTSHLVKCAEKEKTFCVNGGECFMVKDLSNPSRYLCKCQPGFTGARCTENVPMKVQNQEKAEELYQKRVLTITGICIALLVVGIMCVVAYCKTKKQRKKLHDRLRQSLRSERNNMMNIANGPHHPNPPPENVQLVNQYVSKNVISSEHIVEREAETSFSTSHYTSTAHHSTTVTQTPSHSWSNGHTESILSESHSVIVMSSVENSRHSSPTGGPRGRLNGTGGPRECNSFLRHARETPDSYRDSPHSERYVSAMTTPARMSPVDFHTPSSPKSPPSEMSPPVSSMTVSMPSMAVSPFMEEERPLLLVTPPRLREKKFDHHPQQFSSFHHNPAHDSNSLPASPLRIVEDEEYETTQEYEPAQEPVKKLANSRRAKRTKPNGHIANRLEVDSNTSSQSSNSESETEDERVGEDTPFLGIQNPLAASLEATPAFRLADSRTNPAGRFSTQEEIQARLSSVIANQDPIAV

SMILES	composite z-score [1]	composite z-score [2]	composite z-score [3]	composite z-score [4]	composite z-score [5]	composite z-score [6]	composite z-score [7]	z-score [8]	composite z-score [9]	composite z-score [10]	composite z-score [11]	z-score [12]	z-score [13]	z-score [14]	composite z-score [15]	z-score [16]	composite z-score [17]	composite z-score [18]	composite z-score [19]	composite z-score [20]
CC1=C([C@H](O)CCc2ccccc2)[C@H](CO)n2c(=O)n(-c3ccccc3)c(=O)n2C1	-0.312	-0.322	-0.159	0.0052	-0.371	-0.355	-0.56	-0.973 (inactive)	-0.429	-0.236	-0.0416	-1.02 (inactive)	-1.03 (inactive)	-0.539 (inactive)	-0.478	1.87 (inactive)	-0.355	0.0865	-0.696	-0.211
CC(C)NC(=O)[C@@]1(c2ccc([N+](=O)[O-])cc2)CC(=O)N(CC23CC4CC(CC(C4)C2)C3)[C@@H]1c1ccc(CO)cc1	1.43	0.522	0.516	1.02	1.42	1.9	1.18	-3.57 (inactive)	1.86	1.11	1.54	-0.383 (inactive)	-0.822 (inactive)	0.937 (inactive)	3.03	0.267 (inactive)	0.707	1.57	1.02	0.837
COc1ccc(C(O)C2C=CC3C(=O)N(c4ccccc4)C(=O)C3N2Nc2ccc([N+](=O)[O-])cc2)c2ccccc12 (stereo not given)	0.138	0.263	0.0688	0.852	1.6	1.75	1.27	0.337 (inactive)	0.812	0.251	1.53	-0.861 (inactive)	1.68 (inactive)	2.3 (inactive)	3.38	-0.824 (inactive)	0.0798	-0.268	1.07	-0.0076
CN(C)CCCC[C@@H]1NC(=O)[C@@H]2C[C@H](C(=O)NCCCCCN)[C@H](c3cccc(OCCO)c3)N2C1=O	-0.439	1.75	-0.121	0.549	0.549	1.09	1.35	-1.02 (inactive)	0.153	0.0722	1.32	-5.45 (inactive)	-3.9 (inactive)	-0.962 (inactive)	1.96	2.65 (inactive)	-0.0592	1.17	1.04	-0.0943
CCCCC(O)C1C=CC2C(=O)N(c3ccccc3)C(=O)C2N1Nc1ccccc1 (stereo not given)	0.436	-0.572	-0.0414	0.43	1.2	1.62	1.12	0.0165 (inactive)	0.545	-0.137	0.24	0.102 (inactive)	-1.32 (inactive)	1.77 (inactive)	2.93	-0.193 (inactive)	-0.0355	-0.422	0.452	-0.153
COC(=O)[C@@]1(Cc2ccccc2)N=C(c2ccc(OCCCO)cc2)O[C@H]1c1ccccc1CN=[N+]=[N-]	0.261	0.0296	-0.0529	0.0585	0.33	1.02	0.666	-2.6 (inactive)	0.226	-0.41	1.55	-0.605 (inactive)	-0.129 (inactive)	29.9 (active)	2.27	1.62 (inactive)	-0.0747	1.05	0.129	0.0267
CO[C@H]1O[C@H](CO)[C@@H](OC(=O)Nc2ccccc2)[C@H](OC(=O)Nc2ccccc2)[C@H]1OC(=O)Nc1ccccc1	-0.114	0.0396	0.118	1.17	0.971	0.888	1.34	0.921 (inactive)	0.0643	-0.0296	1.43	1.55 (inactive)	0.759 (inactive)	0.997 (inactive)	3.49	0.758 (inactive)	-0.134	0.772	0.814	-0.0978
CN(C)CCCCNC(=O)[C@H]1C[C@H]2C(=O)NCC(=O)N2[C@H]1c1ccc(O)cc1	-0.772	-1.42	-0.273	-0.814	-0.929	0.68	1.07	5.11 (inactive)	0.0525	-0.407	0.784	0.873 (inactive)	0.981 (inactive)	0.144 (inactive)	1.21	0.187 (inactive)	-0.189	0.15	0.408	-0.139
O=C1C2C=CC(C(O)c3ccc([N+](=O)[O-])cc3)N(Nc3ccccc3F)C2C(=O)N1c1ccccc1 (stereo not given)	0.484	0.173	-0.0172	0.438	1.12	1.6	1.29	-0.101 (inactive)	0.883	-0.163	0.67	0.213 (inactive)	0.619 (inactive)	1.05 (inactive)	1.87	-0.774 (inactive)	0.296	-0.316	0.98	-0.0278
C[C@]1(C(=O)O)c2ccccc2C(=O)N(Cc2cc(F)cc(C(F)(F)F)c2)[C@H]1c1ccc(CO)cc1	-0.25	-0.205	-0.0887	0.0859	0.361	0.233	0.936	-0.163 (inactive)	0.436	-0.268	0.413	-0.994 (inactive)	-1.3 (inactive)	-1.9 (inactive)	1.64	0.581 (inactive)	-0.153	1.04	0.137	-0.115
